Calls of active or inactive are those of the source.

One experiment addresses Albumin (Bos taurus) (UniProt P02769). Briefly: bovine serum albumin binders on microarray, profiling panel, artefact control for SMM control protein annotation, biochemical, small-molecule microarray, Alexa647 label, 635/667 nm fluorescence (AID 1118).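 Note: score merges 667 nm emission intensity and signal-to-noise per printed compound spot.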 To be noted: BSA-A647 binding, fluorescence 635 nm, higher = more signal.
A short description of experiment [1]: small-molecule microarray binders of probe aXIP, primary screen, biochemical, NeuroSMM set, 635/667 nm fluorescence (AID 1119).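 Note: probe is the protein aXip251-270 applied at 1 µg/mL to compound-printed slides; binding of probe to printed compounds measured as 667 nm fluorescence plus signal to noise.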 The settings on record: higher = more signal, called active from +8 up or from −8 down.
The nature of experiment [2]: small-molecule binders of probe aNOTCH3, primary screen, biochemical, small-molecule microarray, 635/667 nm fluorescence (AID 1120).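 Note: probe is a biotin-tagged antibody raised against NOTCH3 rather than NOTCH3 protein; score merges spot fluorescence near 667 nm with spot signal to noise.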 To be noted: higher = more signal.
Experiment [3] can be described thus: small-molecule binders of probe aNOTCH2, primary screen, biochemical, small-molecule microarray, 635/667 nm fluorescence (AID 1121).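 Note: score merges feature fluorescence read at 667 nm with its signal to noise.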 The settings on record: higher = more signal.
Experiment [4] addresses Carbonic anhydrase 2 (Homo sapiens) (UniProt P00918). Briefly: CAII small-molecule binders, profiling panel, biochemical, small-molecule microarray, Alexa647-labelled CAII (AID 1122). To be noted: CAII-A647 binding fluorescence, higher = more signal.
Experiment [5] can be described thus: COS7 lysate on small-molecule microarray, probe aHis, 635 nm (AID 1123).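 Note: z-score combines 667nm fluorescence intensity with signal-to-noise per printed compound spot.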 The settings on record: COS7 cell lysate, fluorescence, higher = more signal.
A short description of experiment [6]: compound binding in COS7 lysate, probe aLAP1, primary screen, cell lysate, small-molecule microarray (AID 1124).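 Note: lysate comes from COS7 cells expressing LAP1 and is applied at 0.3 µg/mL; score merges spot fluorescence near 667 nm with signal-to-noise over triplicate slides.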 To be noted: probe aLAP1, fluorescence, higher = more signal.
The subject of a further experiment is Sam68 (KHDRBS1). Briefly: Sam68 small-molecule binders, primary screen, biochemical, small-molecule microarray, 635 nm fluorescence (AID 1125).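 Note: score merges 667 nm channel intensity with signal to noise over triplicate slides.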 To be noted: small-molecule microarray binding, higher = more signal.
Experiment [7] deals with Chordin-like protein 2 (CHRDL2). Put plainly: CHRDL2 small-molecule binders, primary screen, biochemical, small-molecule microarray, 635 nm fluorescence (AID 1126).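 Note: printed compound slides probed with Chrdl2 protein at 4 µg/mL for 1 h at 4 C; score merges 667 nm emission intensity with signal to noise over three replicate slides.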 To be noted: small-molecule microarray binding, fluorescence 635 nm; higher = more signal.
The target in experiment [8] is Concanavalin-A (Canavalia ensiformis) (UniProt P02866). Put plainly: ConA small-molecule binders, primary screen, artefact control for SMM control protein annotation, biochemical, small-molecule microarray, Alexa647 label, 635 nm (AID 1127).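 Note: z combines 667 nm emission intensity with signal-to-noise across three replicate slides.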 The settings on record: ConA-A647 binding fluorescence, higher = more signal.
Sequence of Concanavalin-A (Canavalia ensiformis) (P02866 whole entry, looked up): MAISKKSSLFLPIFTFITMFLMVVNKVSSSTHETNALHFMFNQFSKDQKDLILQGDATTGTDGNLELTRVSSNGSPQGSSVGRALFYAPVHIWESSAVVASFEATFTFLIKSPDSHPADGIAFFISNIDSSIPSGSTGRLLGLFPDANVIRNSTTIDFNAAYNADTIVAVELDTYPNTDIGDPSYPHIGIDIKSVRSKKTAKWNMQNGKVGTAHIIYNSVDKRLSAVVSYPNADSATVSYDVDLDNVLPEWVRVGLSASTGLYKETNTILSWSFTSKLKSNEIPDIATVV
Experiment [9] in a line: anti-His antibody binders, primary screen, artefact control for SMM control protein annotation, biochemical, small-molecule microarray, 635 nm fluorescence (AID 1128).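 Note: score merges feature fluorescence with signal-to-noise for each printed compound spot.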 The settings on record: anti-His Alexa647 antibody binding, higher = more signal.
For experiment [10], the system named is Human papillomavirus type 1a E7 protein (residues 1-88). Put plainly: HPV1a E7 small-molecule binders, primary screen, biochemical, small-molecule microarray, residues 1-88, 635 nm (AID 1129). To be noted: small-molecule microarray binding, fluorescence 635 nm; higher = more signal.
Experiment [11] has as its target Focal adhesion kinase 1 (Homo sapiens) (UniProt Q05397). Put plainly: small-molecule microarray binders of FAK, primary screen, biochemical, 635/667 nm fluorescence, BSA, DTT (AID 1130).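 Note: composite of spot emission at 667 nm and signal to noise over triplicate slides.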 The settings on record: PTK2 binding, 635 nm fluorescence, higher = more signal.
For experiment [12], the system named is Fibrinogen (Alexa647-labelled). Briefly: fibrinogen binders on compound microarrays, profiling panel, artefact control for SMM control-protein annotation, biochemical, small-molecule microarray, 635/667 nm fluorescence (AID 1131).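 Note: z-score merges 667 nm fluorescence with per-spot signal-to-noise over triplicate slides.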 The settings on record: fibrinogen-A647 binding fluorescence, higher = more signal.
Experiment [13] deals with Follistatin (Homo sapiens) (UniProt P19883). Put plainly: follistatin binders on small-molecule microarrays, primary screen, biochemical, small-molecule microarray, 635/667 nm fluorescence (AID 1132). To be noted: FST binding, 635 nm fluorescence, higher = more signal.
Sequence of Follistatin (Homo sapiens) (P19883 whole entry, looked up): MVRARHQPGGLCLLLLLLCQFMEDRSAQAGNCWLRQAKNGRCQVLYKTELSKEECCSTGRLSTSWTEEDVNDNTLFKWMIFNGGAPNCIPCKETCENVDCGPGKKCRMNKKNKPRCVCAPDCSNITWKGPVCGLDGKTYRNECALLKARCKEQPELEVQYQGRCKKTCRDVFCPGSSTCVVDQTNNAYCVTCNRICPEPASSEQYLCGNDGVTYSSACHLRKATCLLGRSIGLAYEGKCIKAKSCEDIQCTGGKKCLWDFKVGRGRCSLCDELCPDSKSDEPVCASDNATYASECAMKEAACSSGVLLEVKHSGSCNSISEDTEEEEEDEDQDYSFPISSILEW
Experiment [14] has as its target Fibroblast growth factor 2 (Homo sapiens) (UniProt P09038). Briefly: FGF2 binders on small-molecule microarrays, primary screen, biochemical, small-molecule microarray, 635/667 nm fluorescence (AID 1133). The settings on record: small-molecule microarray binding, FGF2, fluorescence 635/667; higher = more signal.
Experiment [15] in a line: mitochondrial membrane potential change in A549 cells, profiling panel, cell-based, JC-1 fluorescence, basal, 24 h, 100 nL (AID 1138).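 Note: A549 lung adenocarcinoma cells under basal conditions with no added stimulus; test concentration not given here.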 The settings on record: higher = more signal.
The subject of the next experiment is Lefty1. Put plainly: Lefty1 binders on small-molecule microarrays, primary screen, biochemical, small-molecule microarray, 635/667 nm fluorescence (AID 1139). The settings on record: small-molecule microarray binding, fluorescence 635/667; higher = more signal.
Experiment [16] relates to wheat germ agglutinin (Triticum aestivum), Alexa647-labelled. Briefly: wheat germ agglutinin binders on compound microarrays, profiling panel, artefact control for SMM control-protein annotation, biochemical, small-molecule microarray, 635/667 nm fluorescence (AID 1140).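 Note: score merges 667 nm feature emission with signal to noise over triplicate slides.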 The settings on record: WGA-A647 binding, 635 nm fluorescence, higher = more signal.
Experiment [17] concerns the target Luciferin 4-monooxygenase (Photinus pyralis) (UniProt P08659). Put plainly: firefly luciferase enzyme inhibitors, primary screen, biochemical, luminescence, purified enzyme, 2006 set (AID 1141).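 Note: cell-free assay with purified firefly luciferase at 100 ng per well in PBS; test concentration not given here.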 The settings on record: SteadyGlo luminescence, 30 min, higher = more signal, called active from +8 up or from −8 down.

Sequence of Luciferin 4-monooxygenase (Photinus pyralis) (P08659 whole entry, looked up): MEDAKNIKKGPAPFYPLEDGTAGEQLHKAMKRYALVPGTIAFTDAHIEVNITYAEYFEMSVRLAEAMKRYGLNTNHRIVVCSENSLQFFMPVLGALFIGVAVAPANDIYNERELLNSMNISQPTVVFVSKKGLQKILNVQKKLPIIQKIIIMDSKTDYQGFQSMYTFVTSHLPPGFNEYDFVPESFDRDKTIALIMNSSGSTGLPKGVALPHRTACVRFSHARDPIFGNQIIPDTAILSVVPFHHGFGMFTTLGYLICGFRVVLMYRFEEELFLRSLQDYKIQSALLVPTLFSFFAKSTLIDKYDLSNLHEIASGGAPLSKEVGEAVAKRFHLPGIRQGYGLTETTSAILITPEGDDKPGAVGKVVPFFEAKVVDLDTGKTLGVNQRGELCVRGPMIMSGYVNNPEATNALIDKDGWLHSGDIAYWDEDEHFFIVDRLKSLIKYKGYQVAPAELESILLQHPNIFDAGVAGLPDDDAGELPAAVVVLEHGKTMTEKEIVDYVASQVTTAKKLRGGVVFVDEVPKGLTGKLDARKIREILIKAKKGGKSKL
Sequence of Albumin (Bos taurus) (P02769 whole entry, looked up): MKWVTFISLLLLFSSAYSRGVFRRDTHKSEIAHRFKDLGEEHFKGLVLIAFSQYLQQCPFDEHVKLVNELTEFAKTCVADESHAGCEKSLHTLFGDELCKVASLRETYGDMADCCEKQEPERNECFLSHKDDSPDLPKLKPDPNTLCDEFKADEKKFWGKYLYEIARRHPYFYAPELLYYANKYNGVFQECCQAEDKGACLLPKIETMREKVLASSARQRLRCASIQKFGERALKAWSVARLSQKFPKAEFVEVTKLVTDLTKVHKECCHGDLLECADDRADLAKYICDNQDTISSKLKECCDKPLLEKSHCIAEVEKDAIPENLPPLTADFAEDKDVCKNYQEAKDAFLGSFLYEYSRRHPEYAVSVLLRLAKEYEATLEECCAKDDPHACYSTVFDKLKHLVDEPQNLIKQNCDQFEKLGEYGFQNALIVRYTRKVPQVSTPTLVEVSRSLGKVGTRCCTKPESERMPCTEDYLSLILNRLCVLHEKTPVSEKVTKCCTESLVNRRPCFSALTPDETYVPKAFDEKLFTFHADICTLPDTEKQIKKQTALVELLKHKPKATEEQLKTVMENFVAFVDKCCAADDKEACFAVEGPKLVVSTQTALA
Sequence of Focal adhesion kinase 1 (Homo sapiens) (Q05397 whole entry, looked up): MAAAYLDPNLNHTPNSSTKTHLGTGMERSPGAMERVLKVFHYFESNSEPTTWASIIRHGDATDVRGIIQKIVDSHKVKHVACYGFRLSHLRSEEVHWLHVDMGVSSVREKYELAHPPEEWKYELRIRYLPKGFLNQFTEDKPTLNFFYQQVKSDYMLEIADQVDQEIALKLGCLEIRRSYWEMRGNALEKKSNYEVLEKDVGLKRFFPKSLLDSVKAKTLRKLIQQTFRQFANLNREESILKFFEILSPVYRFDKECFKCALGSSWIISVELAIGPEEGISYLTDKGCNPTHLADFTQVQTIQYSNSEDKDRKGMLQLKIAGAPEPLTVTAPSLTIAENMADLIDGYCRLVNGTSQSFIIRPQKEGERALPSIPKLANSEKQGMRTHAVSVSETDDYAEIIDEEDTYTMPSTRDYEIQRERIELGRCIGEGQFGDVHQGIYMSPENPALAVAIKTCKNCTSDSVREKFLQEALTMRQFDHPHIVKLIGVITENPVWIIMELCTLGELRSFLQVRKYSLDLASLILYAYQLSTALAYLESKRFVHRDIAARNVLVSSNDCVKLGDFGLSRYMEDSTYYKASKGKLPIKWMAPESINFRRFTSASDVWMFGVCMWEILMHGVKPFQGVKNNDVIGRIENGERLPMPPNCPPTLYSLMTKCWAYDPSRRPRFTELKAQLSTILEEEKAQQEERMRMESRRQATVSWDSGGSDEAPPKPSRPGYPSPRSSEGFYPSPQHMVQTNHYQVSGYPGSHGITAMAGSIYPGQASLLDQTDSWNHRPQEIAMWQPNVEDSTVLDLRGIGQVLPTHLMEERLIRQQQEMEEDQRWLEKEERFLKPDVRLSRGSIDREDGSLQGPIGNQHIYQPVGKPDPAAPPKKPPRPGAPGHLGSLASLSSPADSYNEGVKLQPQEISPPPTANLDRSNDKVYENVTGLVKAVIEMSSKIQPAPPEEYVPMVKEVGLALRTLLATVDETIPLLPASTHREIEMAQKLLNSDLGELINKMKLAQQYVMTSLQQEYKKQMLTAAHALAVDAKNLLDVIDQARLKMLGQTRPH
Sequence of Fibroblast growth factor 2 (Homo sapiens) (P09038 whole entry, looked up): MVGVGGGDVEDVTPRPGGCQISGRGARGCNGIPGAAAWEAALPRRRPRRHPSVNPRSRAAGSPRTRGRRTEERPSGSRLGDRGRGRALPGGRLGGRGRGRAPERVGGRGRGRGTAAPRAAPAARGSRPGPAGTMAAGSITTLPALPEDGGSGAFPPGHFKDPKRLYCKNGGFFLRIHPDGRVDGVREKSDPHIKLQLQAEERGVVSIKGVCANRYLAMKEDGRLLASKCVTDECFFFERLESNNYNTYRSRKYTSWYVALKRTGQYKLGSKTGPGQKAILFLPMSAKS

`O=C(c1ccccc1)N1C(=O)[C@]2(Cc3ccccc31)N=C(c1ccc(OCCCO)cc1)O[C@@H]2c1ccccc1`: the composite z-score in the experiment with Albumin (Bos taurus) was 0.462; in [2], 0.0691; in [3] it was -0.0928; in [4], 0.204; in experiment [5], 2.7; in experiment [6], 0.356. Moreover, the composite z-score with Sam68 (KHDRBS1) is 1.29; in experiment [7] it was 0.371; in experiment [8], 1.13; in experiment [9] it was 1.87; in experiment [10], 1.23; in experiment [11] it was 0.677. Moreover, the composite z-score in experiment [12] came out at 0.965; in [13] it was 1.24; in experiment [14], 0.944; in the experiment with Lefty1 it was 0.764; in experiment [16], 0.305. Moreover, the composite Z-score in experiment [1] is -0.129 (inactive). Also, the z-score in experiment [15] was -2.12; in experiment [17] it was -1.33 (inactive).

Turning to `O=C(Cc1ccccc1)[C@H]1C2C=CCCC(c3ccccc3)=C2CN1Cc1ccccc1` (stereo not given in full), the composite z-score was -0.567 in the experiment with Albumin (Bos taurus); -0.166 in experiment [2]; -0.179 in experiment [3]; -0.302 in experiment [4]; -0.328 in experiment [5]; 0.0448 in experiment [6]. Further, the composite z-score was -0.299 with Sam68 (KHDRBS1); 0.23 in [7]; -0.22 in experiment [8]; -0.162 in experiment [9]; -0.304 in [10]; -0.241 in experiment [11]. Also, the composite z-score in experiment [12] was -0.0983; in experiment [13] it was 0.436; in experiment [14], 0.869; with Lefty1, -0.519; in [16], -0.394. For the same molecule, in experiment [1], the composite Z-score is -0.041 (inactive). The z-score in [15] is 1.77; in experiment [17], -1.06 (inactive).

In the case of `CCCNC(=O)[C@@]1(C)c2ccccc2C(=O)N(c2ccc(C)cn2)[C@H]1c1ccc(CO)cc1`, the composite z-score with Albumin (Bos taurus) is -0.0296; in [2], -0.246; in experiment [3] it was -0.108; in [4], 0.699; in experiment [5] it was -0.604; in experiment [6], -0.105. Moreover, the composite z-score with Sam68 (KHDRBS1) is -0.264; in experiment [7], 0.0286; in experiment [8], -0.283; in experiment [9], 0.0998; in experiment [10], -0.268; in [11], 0.23. For the same molecule, the composite z-score was -1.78 in experiment [12]; 0.169 in [13]; -0.465 in experiment [14]; -0.0558 in the experiment with Lefty1; -0.311 in experiment [16]. For the same molecule, the composite Z-score in [1] was 0.164 (inactive). For the same molecule, the z-score in [15] was 0.672; in experiment [17], -0.714 (inactive).

Turning to `CC(=O)NCCCC[C@@H]1NC(=O)[C@@H]2C[C@H](C(=O)NCCCCCN)[C@H](c3ccc(O)cc3)N2C1=O`, the composite z-score with Albumin (Bos taurus) was determined as 0.0285; in [2], 0.237; in [3], 0.0654; in experiment [4], 0.527; in [5], 1.26; in [6], 1.06. Also, the composite z-score was 1.11 in the experiment on Sam68 (KHDRBS1); 0.964 in experiment [7]; 0.956 in experiment [8]; 0.367 in experiment [9]; 1.19 in [10]; 0.445 in [11]. The composite z-score in experiment [12] worked out at 0.671; in experiment [13], 1.33; in [14], 1.24; in the experiment on Lefty1 it was 1.58; in experiment [16], 0.283. Further, the composite Z-score in experiment [1] was -0.0662 (inactive). The z-score in experiment [15] is -0.664; in experiment [17], -0.399 (inactive).

On to `CO[C@H]1O[C@H](CO)[C@@H](OC(=O)Nc2ccccc2)[C@H](OC(=O)c2cc3ccccc3[nH]2)[C@H]1OC(=O)c1cc2ccccc2[nH]1`, for which the composite z-score with Albumin (Bos taurus) was 0.124; in experiment [2] it was -0.0368; in experiment [3] it was -0.0166; in [4], 0.793; in experiment [5], 0.68; in experiment [6], 0.94. Moreover, the composite z-score in the experiment on Sam68 (KHDRBS1) came to 0.396; in experiment [7] it was 0.132; in [8] it was 0.282; in experiment [9], 0.568; in experiment [10] it was 0.181; in experiment [11], 0.353. Besides, the composite z-score in [12] is 0.475; in experiment [13], 1.13; in experiment [14], 1.61; in the experiment with Lefty1, 0.532; in experiment [16], 0.562. The composite Z-score in experiment [1] was 1.12 (inactive). The results for the z-score in [15] and in [17] were 0.132 and -0.378 (inactive), respectively.
